Screening data: PubChem BioAssay, several laboratories
An excerpt weighted towards active compounds, which were near 2.2% of everything screened.
BaF3 tox – parental Ba/F3 viability inhibition as JAK2V617F counter-screen; inhibition, % at 5.6 µM; 220,000 compounds, 1.1% hits; CellTiter-Glo ATP luminescence; AID 1486;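 active = inhibition above a per-campaign cutoff, the mean inhibition of all tested compounds plus 3 SD, cut at about 27% in these data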
APP 5UTR inh – APP translation inhibition | AID 1285 | inhibition, % at 2 µM | SH-SY5Y APP 5'UTR-luciferase reporter, luminescence | 190,000 compounds, 0.82% hits;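 active = inhibition above a set limit, derived from the sample mean plus 3 SD, cut at about 45% in these data; inconclusive = one replicate passes the limit while the other fails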
Ba/F3 V617F tox – lowers viability of Ba/F3 cells expressing EpoR and JAK2V617F | ATP luminescence | inhibition, % at 5.6 µM | 220,000 compounds, 1.1% hits;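 active = inhibition above the campaign mean plus 3 SD over all tested compounds, cut at about 24% in these data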;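 also: cytokine-independent growth of Ba/F3 cells driven by EpoR plus mutant JAK2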
IEC-6 cytotox – counter-screen for KLF5 inhibitors: cytotoxicity in IEC-6 cells; inhibition, % at 5 µM; IEC-6 cytotoxicity, luminescence viability; 290,000 compounds, 0.78% hits
KLF5 inh – kruppel-like factor 5 inhibition; DLD-1 KLF5 promoter-luciferase reporter, luminescence; inhibition, % at 5 µM; 290,000 compounds, 0.23% hits; AID 1700;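 active = inhibition above a per-plate limit of that plate's mean compound inhibition plus 3 SD, cut at about 60% in these data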;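 also: higher means less KLF5 promoter-driven luciferase light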
aSyn 5UTR inh – MLPCN primary screen, SNCA 5' untranslated region; alpha-synuclein 5'UTR reporter, inhibitor activity; 300,000 compounds, 0.82% hits; inhibition, % (tested at 7.5 µM); AID 1813; in the data active = inhibition above about 60%; inconclusive = no clear call, values can overlap the other calls;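 also: H4 neuroglioblastoma cells stably carrying SNCA 5'UTR luciferase fusion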
IEC-6 cytotox cf – IEC-6 cytotoxicity, confirmation assay; shares compounds with IEC-6 cytotox; 1,900 compounds, 63% hits; inhibition, % at 5 µM; IEC-6 rat intestinal epithelial viability, luminescence
Hits are given with their value; i = inactive; ? = inconclusive; nt = not tested or not shown. Rule as the data show it, unless noted: active = inhibition above about 22%; inactive = the rest.

SMILES	BaF3 tox	APP 5UTR inh	Ba/F3 V617F tox	IEC-6 cytotox	KLF5 inh	aSyn 5UTR inh	IEC-6 cytotox cf
O=C1[C@@H]2Cc3c([nH]c4ccccc34)C(c3cccc([N+](=O)[O-])c3)N2C(=O)CN1C1CCN(Cc2ccccc2)CC1 (some centres undefined)	nt	nt	nt	i	i	i	nt
Cc1ccccc1CSc1nnc(-c2cnccn2)n1C	i	nt	i	i	i	i	nt
COc1ccc(S(=O)(=O)Nc2cc3c(C(C)=O)c(C)oc3c3ccccc23)cc1	78.2	91.7	79.4	83.3	i	81.9	55.2
Cc1ccc(C(=O)Cn2c(C(=O)OCCO)cc3ccccc32)cc1	nt	nt	nt	26	i	i	i
O=C(CSCc1ccc([N+](=O)[O-])cc1)N/N=C/c1cccnc1	i	i	i	i	i	i	nt
COc1cccc(CNCc2ccc(OC)cc2OC)c1	nt	nt	nt	i	i	i	nt
Cc1ccccc1NC(=O)c1ccc([N+](=O)[O-])o1	i	i	i	i	i	i	nt
COc1ccc(CCNCc2c(OC)ccc3ccccc23)cc1OC	nt	nt	nt	26	i	i	i
CCN1/C(=C/c2ccc3cc(C)cc(C)c3[n+]2CC)Sc2cc(C)ccc21	86	61	101	43	i	nt	37
Cc1ccc(-c2nn(-c3ccccc3)cc2CO)cc1	nt	nt	nt	i	i	i	nt
CC1OC(OC2C(CO)OC(OC3C(CO)OC(O)C(O)C3O)C(O)C2O)C(O)C(O)C1N[C@@H]1C=C(CO)[C@@H](O)C(O)[C@H]1O (some centres undefined)	nt	nt	nt	i	i	i	nt
Cc1cc(C(=O)NCc2cc(F)cc3c2OCOC3)nn1C	i	nt	i	i	i	i	nt
CC(C)c1ccc2c(c1)[C@H]1OCC[C@H]1[C@@H](c1cccs1)N2	54.5	85.8	41.3	26.1	i	i	65.8
CCc1cccc(NS(=O)(=O)c2c(C)nc3sc(CC)nn3c2=O)c1	nt	nt	nt	i	i	nt	nt
c1ccc(CCNc2ccnc3cc4ccccc4cc23)cc1	43	i	53	87	i	117	43
Cc1nc2ncccn2c1-c1csc(Nc2ccc(S(N)(=O)=O)cc2)n1	nt	nt	nt	i	i	i	nt
Cn1c(=O)[nH]c(=O)c2c1nc(N1CCNCC1)n2CCOc1ccccc1	i	i	i	i	i	i	nt
CCCCCCCOC(=O)c1nc(Cl)c(Cl)c(N)c1Cl	i	i	i	i	i	i	nt
CCC(C)c1ccc(NC(=O)Nc2cnccn2)cc1 (centres undefined)	nt	nt	nt	78.8	i	i	55.2
CCCn1c(SCC(=O)NC2CCCC(C)C2C)n[nH]c1=O (centres undefined)	i	i	i	i	i	i	nt
Cc1ccc(C(=O)c2cc([N+](=O)[O-])ccc2N2CCCCC2)cc1	76.4	nt	79.5	88.9	i	81.1	65.2
O=C(Nc1cccc2ncccc12)c1ccc([N+](=O)[O-])o1	nt	nt	nt	98	i	i	24
O=C(Nn1cc(C(=O)Nc2ccccc2F)c2ccccc2c1=O)c1cnccn1	i	i	i	52	i	i	i
COc1cc(/C=N/NC(=O)c2c(-c3c(Cl)cccc3Cl)noc2C)ccc1OCC(N)=O	nt	nt	nt	i	i	i	nt
CN(C)S(=O)(=O)c1ccc2c(c1)nc(CCC(=O)NCCc1ccc(Cl)cc1)n2C	nt	nt	nt	i	i	i	nt
SMILES	BaF3 tox	APP 5UTR inh	Ba/F3 V617F tox	IEC-6 cytotox	KLF5 inh	aSyn 5UTR inh	IEC-6 cytotox cf
Nc1nnc(SCCCOc2ccc(F)cc2)s1	nt	nt	nt	i	i	i	nt
CN(CC1CCCO1)S(=O)(=O)c1ccc(C(=O)Nc2nc(-c3ccccn3)cs2)cc1 (centres undefined)	61	74	70	57	i	nt	52
C/C(=N\Nc1ncnc2sc(C)c(C)c12)c1ccccn1	nt	nt	nt	90.9	i	104.9	94.2
Cc1ccc(S(=O)(=O)Nc2cccc3cccnc23)cc1	i	i	i	32.1	i	63.4	100.2
CC(C)c1ccc(S(=O)(=O)N2CCN(C(=O)Cc3ccsc3)CC2)cc1	nt	nt	nt	nt	nt	i	nt
Cc1ccccc1NS(=O)(=O)c1ccc(N2CCCC2=O)cc1	72	74	85	55	i	i	44
CCOCCCNC(=O)c1cc2c(=O)n(CC)c3ccccc3c2s1	nt	nt	nt	22.0	i	i	i
C[n+]1ccccc1/C=C1\Sc2ccccc2N1CCO	nt	nt	nt	i	i	i	nt
COc1c(OC(C)=O)c(=O)n2c3ccccc3c3ccnc1c32	nt	nt	nt	nt	nt	i	nt
CCOc1ccc(NC(=O)c2c(NC(=O)CNCCN3CCOCC3)sc3c2CCC3)cc1	nt	nt	nt	i	i	i	nt
CC(=O)c1sc2nsc(SCCN3CCOCC3)c2c1N	i	nt	i	24.1	i	i	i
C=CCNc1nc2ccccc2nc1NS(=O)(=O)c1ccc(Br)cc1	nt	nt	nt	i	i	i	nt
Cc1cc(=O)oc2cc(OC(=O)C3CCN(C(=O)c4ccc(F)cc4)CC3)ccc12	nt	nt	nt	nt	nt	i	nt
COc1cc(NS(=O)(=O)c2ccc(C)cc2)c2ncccc2c1	i	i	i	79.3	i	68.6	74.3
Cc1oc2c(cc(NS(=O)(=O)c3ccc(F)cc3)c3ccccc32)c1C(=O)O	nt	nt	nt	i	i	i	nt
CCc1nn(C(C)C(=O)N2CCN(c3ccc(OC)cc3)CC2)c(=O)c2cc3occc3n12 (centres undefined)	nt	nt	nt	44.1	i	i	24.1
Cc1c(NC(=O)c2ccc([N+](=O)[O-])o2)cccc1-c1nc2ncccc2o1	nt	nt	nt	100	i	i	i
Cc1cccc(NC(=O)c2ccc(N3C(=O)C4C5C=CC(C6CC56)C4C3=O)cc2)c1 (centres undefined)	nt	nt	nt	22.8	i	i	i
Cc1cc2c(NCCc3ccccc3)ncnc2s1	nt	nt	nt	22	i	i	22
O=C(CN(C(=O)c1ccc(Cl)cc1Cl)N1C(=O)C2C3C=CC(C3)C2C1=O)c1ccc(F)cc1 (centres undefined)	i	i	i	i	i	i	nt
Cc1c(N=C2NN=C(c3c[nH]c4ccccc34)CS2)c(=O)n(-c2ccccc2)n1C	i	nt	i	i	i	i	nt
Cc1ccc(/C=C/c2ccc(N(C)C)cc2)[n+](C)c1	nt	nt	nt	32.2	i	i	25.6
Oc1ccccc1OCC(O)c1ccccc1 (centres undefined)	nt	nt	nt	i	i	i	nt
CN1CCN(c2ccc([N+](=O)[O-])cc2C(=O)c2ccc(Cl)cc2)CC1	i	i	i	49.2	i	i	50.0
O=Nc1c(-c2c(O)[nH]c3cc(Br)ccc23)[nH]c2ccccc12	nt	nt	nt	23	i	77	i
SMILES	BaF3 tox	APP 5UTR inh	Ba/F3 V617F tox	IEC-6 cytotox	KLF5 inh	aSyn 5UTR inh	IEC-6 cytotox cf
CCN(CC)CCCNC(=O)c1cc2c(=O)n(CC)c3ccccc3c2s1	nt	nt	nt	25.8	i	i	i
O=C(CCl)N1CCCC1c1ccc2c(c1)OCCO2 (centres undefined)	nt	nt	nt	77.6	i	i	24.4
CCN(CC)c1ccc(/C=C/c2ccc3ccc(OC)cc3[n+]2CC)cc1	nt	nt	nt	47.6	i	i	31.0
S=C(Nc1ccccc1)Nc1nccs1	i	nt	i	42.1	i	i	i
CCN1/C(=C/c2ccc3cccc(C)c3[n+]2CC)Sc2ccccc21	89	i	98	32	i	i	36
O=C(/C=C/c1cccnc1)c1cc(F)ccc1O	i	nt	i	i	i	i	nt
Cc1c(C)c2ccc(OC(C)C(=O)NCCc3c[nH]c4ccccc34)cc2oc1=O (centres undefined)	nt	nt	nt	i	i	i	nt
CC(=O)Nc1ccc(NC(=O)C2CCCCN2S(=O)(=O)c2ccc(C(C)(C)C)cc2)cc1 (centres undefined)	nt	nt	nt	i	i	i	nt
